beta cell repl – inducers of MIN6 beta-cell proliferation, primary screen, ATP luminescence, uHTS | MIN6 cells proliferation, ATPlite luminescence, 48 h; cells starved in 0.2% serum; 100% = growth in 10% serum | proliferation, % at 10 µM | AID 2380, 2010 | actives 0.29% (n = 330,000);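 active = compounds whose signal lies at least 3.5 SD above the mean of all wells on their plate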;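 note: 0% = DMSO-treated cells in low-serum medium and 100% = 10% serum control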
p-CIP stab down – p/CIP-EGFP fusion destabilizers, primary screen, fluorescence, F442A cells | AID 1984, 2009 | actives 0.01% (n = 290,000) | Q05BA5 | decrease of EGFP signal, % at 10 µM | 16 h;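 active = EGFP signal decrease of at least 30% at 10 µM or well 3 SD below plate mean, unless failing retest; inactive = the rest, including hits failing retest or dose response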
GRIN3A LBD mod – binders of NR3A ligand-binding domain, primary screen, biophysical, differential scanning fluorimetry, uHTS | Glutamate receptor ionotropic, NMDA 3A (GRIN3A) ligand-binding domain | NR3A LBD differential scanning fluorimetry, Tm shift; 0% = protein alone, 100% = glycine-bound protein | Tm shift relative to glycine control, % at 25 µM | actives 2.5% (n = 340,000) | AID 1259313, 2017;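 active = melting temperature shift of at least 10% of the positive control shift, at one fixed dose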
FAS TE block – FAS thioesterase domain inhibitors, primary screen, biochemical, fluorescence intensity, uHTS; Fatty acid synthase (Homo sapiens), P49327; actives 0.67% (n = 360,000); recombinant FAS-TE, OMFH fluorogenic substrate, fluorescence endpoint; inhibition, % at 15 µM;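 active = compounds whose normalised, plate-corrected inhibition of enzyme fluorescence in the single-dose primary screen is 50% or more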;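 note: 0% = DMSO with enzyme and 100% = substrate without enzyme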
Target sequence (P49327 whole entry, looked up, the tested form may be a part): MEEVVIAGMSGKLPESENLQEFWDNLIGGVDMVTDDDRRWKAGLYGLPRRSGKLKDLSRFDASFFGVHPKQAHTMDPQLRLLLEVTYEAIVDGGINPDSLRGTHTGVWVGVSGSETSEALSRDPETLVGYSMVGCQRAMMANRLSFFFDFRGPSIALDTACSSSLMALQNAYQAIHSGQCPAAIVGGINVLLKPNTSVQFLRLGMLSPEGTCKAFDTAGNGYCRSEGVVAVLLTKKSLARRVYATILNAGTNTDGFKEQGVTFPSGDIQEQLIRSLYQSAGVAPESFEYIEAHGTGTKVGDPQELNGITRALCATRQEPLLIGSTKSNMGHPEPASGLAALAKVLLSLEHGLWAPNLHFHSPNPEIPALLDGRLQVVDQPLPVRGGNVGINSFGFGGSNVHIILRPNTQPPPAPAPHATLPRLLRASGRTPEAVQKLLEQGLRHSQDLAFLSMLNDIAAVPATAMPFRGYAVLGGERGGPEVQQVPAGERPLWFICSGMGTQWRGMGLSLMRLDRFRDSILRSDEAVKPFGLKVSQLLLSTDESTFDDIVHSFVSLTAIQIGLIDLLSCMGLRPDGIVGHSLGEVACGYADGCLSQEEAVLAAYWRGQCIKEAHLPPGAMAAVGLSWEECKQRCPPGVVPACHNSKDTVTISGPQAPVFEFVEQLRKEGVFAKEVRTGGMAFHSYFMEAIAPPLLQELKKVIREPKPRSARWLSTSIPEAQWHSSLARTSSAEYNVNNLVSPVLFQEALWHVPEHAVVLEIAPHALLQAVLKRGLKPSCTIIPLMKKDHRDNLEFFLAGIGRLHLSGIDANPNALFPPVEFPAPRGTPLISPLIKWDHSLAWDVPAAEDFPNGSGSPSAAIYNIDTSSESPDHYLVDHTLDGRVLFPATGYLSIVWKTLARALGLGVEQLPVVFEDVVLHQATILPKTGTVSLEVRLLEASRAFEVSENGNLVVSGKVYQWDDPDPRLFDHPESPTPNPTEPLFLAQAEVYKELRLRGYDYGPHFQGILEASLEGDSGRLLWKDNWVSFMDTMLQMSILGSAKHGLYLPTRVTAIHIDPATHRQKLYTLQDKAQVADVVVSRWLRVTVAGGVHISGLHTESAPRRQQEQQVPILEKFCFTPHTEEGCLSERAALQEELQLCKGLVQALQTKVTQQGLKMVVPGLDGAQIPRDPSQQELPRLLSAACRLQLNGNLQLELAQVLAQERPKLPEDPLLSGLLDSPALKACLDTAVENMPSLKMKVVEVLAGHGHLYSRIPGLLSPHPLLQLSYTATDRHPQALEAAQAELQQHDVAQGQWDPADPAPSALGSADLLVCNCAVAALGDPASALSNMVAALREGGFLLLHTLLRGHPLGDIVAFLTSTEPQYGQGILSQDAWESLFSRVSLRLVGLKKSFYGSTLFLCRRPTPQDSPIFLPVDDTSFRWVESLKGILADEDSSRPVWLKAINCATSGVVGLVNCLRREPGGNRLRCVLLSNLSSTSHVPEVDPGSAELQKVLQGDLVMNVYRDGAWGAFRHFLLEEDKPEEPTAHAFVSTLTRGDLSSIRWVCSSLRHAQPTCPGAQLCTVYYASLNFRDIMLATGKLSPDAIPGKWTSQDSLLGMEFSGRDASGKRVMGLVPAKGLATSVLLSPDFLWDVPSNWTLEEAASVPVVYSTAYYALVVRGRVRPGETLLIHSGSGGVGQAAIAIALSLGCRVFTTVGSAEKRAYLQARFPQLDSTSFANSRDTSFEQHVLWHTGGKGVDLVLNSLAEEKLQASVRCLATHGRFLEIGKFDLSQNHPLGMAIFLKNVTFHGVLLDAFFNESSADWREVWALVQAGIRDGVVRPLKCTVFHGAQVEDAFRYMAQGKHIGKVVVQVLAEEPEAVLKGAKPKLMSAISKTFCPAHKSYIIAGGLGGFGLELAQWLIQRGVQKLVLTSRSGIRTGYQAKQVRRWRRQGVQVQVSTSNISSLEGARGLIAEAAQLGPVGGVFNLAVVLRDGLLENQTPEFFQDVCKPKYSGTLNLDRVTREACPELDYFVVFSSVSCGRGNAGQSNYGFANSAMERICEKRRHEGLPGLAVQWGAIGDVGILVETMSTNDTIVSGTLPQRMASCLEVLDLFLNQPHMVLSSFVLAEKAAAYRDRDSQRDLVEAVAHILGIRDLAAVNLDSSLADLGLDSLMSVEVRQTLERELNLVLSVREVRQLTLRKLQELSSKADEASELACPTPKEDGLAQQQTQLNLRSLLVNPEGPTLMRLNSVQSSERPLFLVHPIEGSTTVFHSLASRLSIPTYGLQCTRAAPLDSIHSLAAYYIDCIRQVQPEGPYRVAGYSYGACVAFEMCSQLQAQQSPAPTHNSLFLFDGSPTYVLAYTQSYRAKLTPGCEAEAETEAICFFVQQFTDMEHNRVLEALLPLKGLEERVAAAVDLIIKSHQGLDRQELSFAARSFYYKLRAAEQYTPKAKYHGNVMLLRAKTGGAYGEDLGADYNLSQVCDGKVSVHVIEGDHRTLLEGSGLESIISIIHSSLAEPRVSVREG
MPTP block – mitochondrial permeability transition pore inhibitors, primary screen, biochemical, isolated mouse mitochondria, absorbance | inhibition, % at 10 µM | Ca2+ swelling absorbance, 30 min | actives 1.4% (n = 360,000) | AID 602449, 2012;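 active = inhibition of 50% or more, scaled per plate between neutral and stimulator controls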;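 note: 0% = DMSO wells given calcium and 100% = 1 mM EGTA wells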
Rh123 counter – fluorescence retest of MPTP screen hits in isolated mitochondria, single concentration; shares compounds with MPTP block; membrane potential, Rhodamine 123 fluorescence; inhibition, % at 10 µM; actives 78% (n = 5,000); AID 624504, 2012; in the data active = inhibition above about 22%;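 note: 0% = DMSO vehicle and 100% = positive control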
MPTP swell DR – mitochondrial permeability transition pore inhibitors, dose response, biochemical, absorbance, uHTS hits; shares compounds with MPTP block; isolated mitochondria swelling; IC50, µM; actives 58% (n = 780); AID 651561, 2012; in the data active = IC50 below about 20 µM
MPTP counter DR – fluorescent counter-screen in isolated mitochondria, dose response, counter-screen for MPTP inhibitor project, biochemical, fluorescence, uHTS hits; IC50, µM; isolated mitochondria counterscreen, fluorescence read-out; shares compounds with MPTP block; actives 49% (n = 780); in the data active = IC50 below about 80 µM
* = called active by the depositor. In the library only some 4.1% were active in any assay of this set; here they are far more common.

Results for CCN(CC)S(=O)(=O)c1ccc(Oc2ccc(S(=O)(=O)N(CC)CC)cc2)cc1 ?
beta cell repl: -6; p-CIP stab down: -22; GRIN3A LBD mod: 0; FAS TE block: -1; MPTP block: 97*; Rh123 counter: 89*

What do the screens show for `CN(C)S(=O)(=O)c1cccc(NC(=S)N/N=C/c2cc(Br)ccc2O)c1`?
beta cell repl: -6; p-CIP stab down: 4; GRIN3A LBD mod: 12*; FAS TE block: 24; MPTP block: 100*; Rh123 counter: 38*

What do the screens show for `CCCNC(=O)C1(C)CCCN(CC(=O)c2ccc3c(c2)OCCO3)C1` (stereo not given)?
FAS TE block: -8; MPTP block: 0

How did CCOC(=O)c1c(NC(=O)Cc2ccccc2)sc2c1CC(C)(C)NC2(C)C do in these assays?
beta cell repl: -6; p-CIP stab down: -11; GRIN3A LBD mod: -1; FAS TE block: -6; MPTP block: 71*; Rh123 counter: -4; MPTP swell DR: inactive; MPTP counter DR: >80

How did CCc1ccc(OC(=O)CN2C(=O)c3ccccc3C2=O)cc1 do in these assays?
beta cell repl: -3; p-CIP stab down: -3; GRIN3A LBD mod: -1; FAS TE block: 0; MPTP block: -1

How did CCc1nc2c(OCc3cc(Cl)cc(Cl)c3)cccn2c1N(C)C(=O)c1cccc(OC)c1 do in these assays?
FAS TE block: 21; MPTP block: 0

How did O=C(COc1ccc(-n2ccnc2)cc1)Nc1cccc(Cl)c1 do in these assays?
beta cell repl: -6; p-CIP stab down: -9; GRIN3A LBD mod: 6; FAS TE block: 5; MPTP block: 89*; Rh123 counter: 57*

What do the screens show for `COc1ccc(NC(=O)c2ccccc2N2C(=O)C3C4C=CC(C5CC45)C3C2=O)c(OC)c1` (stereo not given)?
beta cell repl: -5; p-CIP stab down: -6; GRIN3A LBD mod: -1; FAS TE block: 0; MPTP block: 0

What do the screens show for `C=CCNC(=O)c1c(Br)cnn1-c1ccc(C)cc1`?
beta cell repl: -1; p-CIP stab down: -10; GRIN3A LBD mod: 1; FAS TE block: 4; MPTP block: 0

Results for COc1ccc(-c2[nH]c(-c3ccc(SC)cc3)nc2SCC(=O)Nc2nccs2)cc1 ?
beta cell repl: -2; p-CIP stab down: -3; GRIN3A LBD mod: 6; FAS TE block: 3; MPTP block: 68*; Rh123 counter: 49*

How did CC1(C(=O)NS(=O)(=O)c2ccc(F)cc2F)CCN1C(=O)CC(c1ccccc1)c1ccccc1 (stereo not given) do in these assays?
FAS TE block: -6; MPTP block: 0

Results for CCOC(=O)C1=C(C)N=c2sc(=Cc3cc(Cl)c(OCC(=O)O)c(Cl)c3)c(=O)n2C1c1cccc(OC)c1 (stereo not given) ?
FAS TE block: 40; MPTP block: 1

Results for O=C(Nc1cccc(Br)c1)Oc1cccc2cccnc12 ?
FAS TE block: 12; MPTP block: 75*; Rh123 counter: 102*

Results for CCCCCCc1cc2cc(S(=O)(=O)c3ccc(F)c(Cl)c3)c(=O)oc2cc1O ?
beta cell repl: 0; p-CIP stab down: 12; GRIN3A LBD mod: 33*; FAS TE block: 6; MPTP block: 79*; Rh123 counter: 86*

How did CCOC(=O)c1sc(NC(=O)c2ccncc2)c(C#N)c1C do in these assays?
beta cell repl: 0; p-CIP stab down: 7; GRIN3A LBD mod: -11; FAS TE block: -10; MPTP block: 97*; Rh123 counter: 87*

Results for O=C(COc1ccc([N+](=O)[O-])cc1)NNC(=O)Nc1ccc([N+](=O)[O-])cc1 ?
beta cell repl: -5; p-CIP stab down: 13; GRIN3A LBD mod: -1; FAS TE block: 48; MPTP block: 67*; Rh123 counter: 96*

Results for COc1ccc(Cl)cc1NC(=O)CN1C(=O)C(=O)N(C2CCCC2)C1=O ?
FAS TE block: 2; MPTP block: 0

Results for O=C(NCCNC(=O)c1cc(OCC(F)(F)F)ccc1OCC(F)(F)F)Nc1ccc(OC(F)(F)F)cc1 ?
beta cell repl: -3; p-CIP stab down: 5; GRIN3A LBD mod: 7; FAS TE block: 17; MPTP block: 80*; Rh123 counter: 84*

How did Fc1ccc(NC(=S)Nc2ccc(Br)cc2)cc1 do in these assays?
beta cell repl: 0; p-CIP stab down: -1; GRIN3A LBD mod: 15*; FAS TE block: 9; MPTP block: 73*; Rh123 counter: 93*

How did COc1ccc(Cn2cc(CN3CC(N4CCN(CCN(C)C)CC4)CS3(=O)=O)nn2)cc1 (stereo not given) do in these assays?
FAS TE block: -10; MPTP block: -1

What do the screens show for `c1csc(-c2ccc3nncn3c2)c1`?
FAS TE block: -11; MPTP block: 0

How did Cc1ccc(C(=O)Cc2ccccc2)c(O)c1 do in these assays?
GRIN3A LBD mod: -1; FAS TE block: 17; MPTP block: 1

Results for COc1ccccc1NS(=O)(=O)c1cccc(NC(=O)Nc2ccccc2)c1 ?
beta cell repl: -5; p-CIP stab down: -3; GRIN3A LBD mod: 22*; FAS TE block: 13; MPTP block: 82*; Rh123 counter: 86*

How did CC1CCCN(C(=S)SCC(=O)c2cc(Br)cc(Br)c2O)C1 (stereo not given) do in these assays?
beta cell repl: -6; p-CIP stab down: -8; GRIN3A LBD mod: -4; FAS TE block: 16; MPTP block: 59*; Rh123 counter: 32*

Bioassay records (PubChem BioAssay)
